IP6K1 inhibitor: inhibitors of human IP6K1. activity change, % (series mostly up to about 58 µM). AID 1645851. hit rate 0.81% among 140,000. Q92551. IP6K1 kinase, ADP-Glo luminescence, 2 h; active compounds read low; in the data active = activity change below about -25%
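ADP-Glo luminescence measures ADP made by human IP6K1 during a 2 h RT reaction with ATP/IP6 (mix at 1.3 mM/130 uM); top library doses 57.5 and 19.1 uM final.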
KDM5B inhibitor: blocks human KDM5B histone demethylase activity; hit rate 2.6% among 220,000; AID 1347165; Potency, µM (top dose mostly 57.7 µM), usual class: inhibitors; KDM5B demethylase, FDH-coupled NADH fluorescence (FDH is formaldehyde dehydrogenase); also: nearly all actives have a fitted effect of over 70% in size
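Inhibition is measured as reduced NADH fluorescence generation from FDH coupling to formaldehyde release. Truncated KDM5BΔAP at 200 nM final acts on H3K4me3 peptide (12.5 µM in substrate mix) in pH 7.5 HEPES buffer with Tween-20, 30 min, room temperature.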
Of the large screens only hits and unclear results are named; the others gave an inactive call. Shown are actives, neighbours in structure and some others; about 2.7% of the full set was active somewhere.

Cn1ncc2c(C(=O)NCCCNC(=O)OC(C)(C)C)cc(-c3cccc(F)c3)nc21	none (no result: KDM5B inhibitor)
O=C(O)COCC(=O)N[C@H]1CCN2C(=O)c3cc(-c4ccccc4F)ccc3NC(=O)[C@H]12	none
O=C(c1cccc2[nH]ccc12)N1CC[C@@H]2COCCN(Cc3ccncc3)[C@@H]2C1	KDM5B inhibitor 28µM
Cc1occc1-c1nc2ncccc2[nH]1	KDM5B inhibitor 32µM
CCCc1noc(-c2cccn3c(CNC(=O)CCc4ccccc4)nnc23)n1	KDM5B inhibitor 18µM
COCCNC(=O)c1ccc2nnc(-c3ccc(Cl)cc3)n2c1	none (no result: KDM5B inhibitor)
Fc1cccc(-c2cnc(Nc3ccc(N4CCOCC4)cc3)c3c2CCO3)c1	KDM5B inhibitor 32µM
Nc1ncc(C(=O)N2CCCC3(CCOC3)C2)c(-c2ccccc2)n1 (stereo unspecified)	KDM5B inhibitor inconclusive
CN(C)c1ccc(-c2nnnn2[C@H]2CO[C@H]3[C@@H]2OC[C@@H]3NC(=O)NCc2ccccc2)cc1	none
COc1ccc(Cl)cc1-c1ccc2c(c1)C(=O)N1CCN(C(=O)C3CCNCC3)C[C@@H]1C(=O)N2	KDM5B inhibitor inconclusive
CNC(=O)c1cccc(-n2c(C)nc3cccnc32)c1C	KDM5B inhibitor inconclusive
c1coc(-c2ccnc3nc(C4CCC4)nn23)c1	KDM5B inhibitor 28µM
COc1ccccc1CN1CCNc2cnc(Oc3ccccc3)cc2C1	KDM5B inhibitor inconclusive
COc1cccc(CC2(CO)CCCN(c3nnnn3-c3ccccc3)C2)c1 (stereo unspecified)	none
CN(CCc1ccccn1)[C@@H]1[C@H](O)[C@H](CO)O[C@@H]1CN(Cc1ccc(F)cc1)Cc1ccc(F)cc1	KDM5B inhibitor inconclusive
c1nc(C23CC4CC(CC(C4)C2)C3)cs1	none (no result: IP6K1 inhibitor)
COc1ncccc1-c1ncc2c(n1)OCCN(c1cccc(C(F)(F)F)c1)C2=O	none
O=C(CC[C@@H]1CNC(=O)[C@@H]2C[C@H](NCc3ccccn3)CN12)NCc1ccc(F)cc1	KDM5B inhibitor inconclusive
Cc1oc(-c2ccccc2)nc1Cn1ccn2nc3c(c2c1=O)CCCC3	KDM5B inhibitor 28µM
CCCC(C)NC(=O)c1cc(C)nc2ccccc12 (stereo unspecified)	none (no result: IP6K1 inhibitor)
COc1ccc(-c2ccnc3nc(C4CCCO4)nn23)c(F)c1 (stereo unspecified)	KDM5B inhibitor 25µM
COC(=O)CNC(=O)c1cc(-c2ccc(Cl)nc2)nc2c1cnn2C	KDM5B inhibitor 79µM
Cn1cc(-c2cnc(Nc3cnccn3)c3c2CCO3)cn1	KDM5B inhibitor inconclusive
Cc1nn(-c2ccccc2)c2c1C(C(C)C)N(C1CCCN(C(=O)Nc3ccccc3F)C1)C2=O (stereo unspecified)	none (no result: KDM5B inhibitor)
COc1cc(-c2ccnc3nc(C4CCC4)nn23)cc(OC)c1OC	KDM5B inhibitor 22µM
O=C(Nc1ccc(-c2nc3ccccc3o2)c(O)c1)c1cccc(I)c1	none (no result: IP6K1 inhibitor)
COc1ccccc1-c1cc(C(=O)Nc2ccccc2Cl)c2cnn(C)c2n1	none (no result: KDM5B inhibitor)
COc1ccc(-c2nc(CN3CCCC3c3ccsc3)co2)cc1 (stereo unspecified)	none (no result: IP6K1 inhibitor)
Cc1noc(-c2cccc(OC3CN(C(=O)c4cccn4C)C3)c2)n1	none
N#Cc1cccc(-c2cn3cc(C(=O)NCc4ccccc4)nc3s2)c1	none (no result: KDM5B inhibitor)
CCOc1ccccc1-c1nc(-c2nnn3c2COC(c2ccc(OC)cc2)C3)no1 (stereo unspecified)	KDM5B inhibitor 28.2µM
Cc1nnc(NC2CC(c3cc(=O)[nH]c(C4CC4)n3)C2)c2ccccc12 (stereo unspecified)	none
COCCN1C(=O)CS(=O)C12CCN(C(=O)c1ccsc1)CC2 (stereo unspecified)	none (no result: KDM5B inhibitor)
O=C(NC1CC1)c1nc(-c2ccccc2)c2ccccn12	none
O=C(O)COCC(=O)N[C@H]1CCN2C(=O)c3cc(/C=C/c4ccccc4)ccc3NC(=O)[C@H]12	KDM5B inhibitor 31.6µM
COCCN1C(=O)CS(=O)C12CCN(C(=O)c1cccc3[nH]ccc13)CC2 (stereo unspecified)	KDM5B inhibitor 28µM
CN(C)c1ccc(-c2nnnn2[C@H]2CO[C@H]3[C@@H]2OC[C@H]3OC(=O)Nc2ccc(Oc3ccccc3)cc2)cc1	KDM5B inhibitor 12.6µM
O=C(NCc1ccc(CN2CCCC2)cc1)c1cc(S(=O)(=O)N2CCCC2)ccc1Cl	none (no result: IP6K1 inhibitor)
O=C(Cn1nc2c(cc1=O)CCCCC2)N1CCC(c2ccccc2)CC1	none
Cc1cnc(N2CC3CCC(C2)N3CC(F)(F)F)s1	KDM5B inhibitor 56µM
Cc1nn(-c2ccccc2)c2c1C(C)N(C1CCN(C(=O)c3cccc(Cl)c3)CC1)C2=O (stereo unspecified)	none (no result: KDM5B inhibitor)
COc1cccc(Nc2ncc(-c3c(C)noc3C)c3c2OCC3)c1	KDM5B inhibitor 35µM
CCN1CC(Nc2ccc(-c3nc(CCCc4ccccc4)no3)cn2)CC1=O (stereo unspecified)	KDM5B inhibitor 28µM
